Results on five molecules are retold here after PubChem BioAssay.

Each structure is given as a SMILES string. Values joined by “and” are separate entries in the source; they are usually repeats but may differ in a detail not shown here. Identical values can stand only once. Active and inactive are the calls of the source.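 The calls were made as follows, unless noted: active = compounds that lower survival of HCT116 colon cancer cells in the luminescence readout, no numeric limit stated; inactive = the rest.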

The nature of test [1]: Wnt pathway potentiators raising nuclear beta-catenin – imaging, WNT3A-conditioned medium, mouse C2C12, NPC library, primary screen (AID 1117326; in the data active = nuclear beta-catenin stimulation mostly above about 4.2%, no sharp cut-off; inactive = mostly below about 10%). The note with it: stronger effect = higher value.
The nature of test [2]: stimulators of insulin release from INS-1E, primary screen, cell-based, 5 mM glucose, NPC library (AID 1117329;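 active = compound raises insulin release from rat beta cells at 5 mM glucose, no numeric limit stated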). The note with it: rat INS-1E insulin secretion, at 10 µM, stronger effect = higher value.
Test [3] is described as follows: growth inhibition of GSK3B-pretreated HCT116 cells – cell-based, CellTiter-Glo, 0.2 to 20 µM (AID 1117336;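 active = compounds lowering colon cancer cell viability after pretreatment blocking the GSK3B kinase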). The note with it: HCT116 viability after GSK3B inhibitor, at 20 µM, stronger effect = higher value. (In general: In ATP-based viability assays light output follows the ATP content of the culture.)
Test [4] can be described thus: inhibition of endothelial tube formation, primary screen, imaging, VEGF stimulated, CD31 staining, tube area, NPC library (AID 1117340;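 active = compound that reduces growth-factor-driven endothelial tube area in a mixed cell culture, no cutoff stated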). As to conditions: VEGF-stimulated ADSC/ECFC co-culture, at 10 µM, stronger effect = higher value.
Test [5] in a line: GLP1 release stimulators, primary, NCI-H716, NPC library (AID 1117341;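 active = compound raises GLP1 secretion from the human gut endocrine cells, with no numeric limit stated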). The note with it: NCI-H716 cells, at 10 µM, stronger effect = higher value.
A short description of test [6]: HCT116 colon cancer cell growth inhibition, primary screen, CellTiter-Glo luminescence, NPC library (AID 1117342). As to conditions: at 20 µM (top of the series).
Test [7] can be described thus: reduced SW480 viability measured with CellTiter-Glo, NPC library, primary (AID 1117343;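 active = compounds that lower viability of the colon cancer cells in the luminescence readout, with no numeric limit stated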). As to conditions: CellTiter-Glo luminescence; at 20 µM (top of the series) unless noted.
Test [8] can be described thus: NPC library primary testing for decreased DLD-1 cell viability via CellTiter-Glo (AID 1117346;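 active = compounds that lower survival of DLD-1 colon cancer cells in the luminescence readout, no cutoff given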). As to conditions: DLD-1 viability, CellTiter-Glo luminescence; at 20 µM (top of the series).
Test [9] is described as follows: EMT-state selective cytotoxicity in co-culture – imaging, PC-3E GFP, TEM4-18 mCherry, primary screen (AID 1345086;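 active = compounds killing one labelled cell type while sparing the other, by normalised counts and ratio limits, not self-fluorescent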;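 as to all read-outs here: cells exposed to compound for 72 h before imaging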;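 as to red/green cell ratio (normalised): normalised mesenchymal count divided by normalised epithelial count so high means epithelial killing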). As to conditions: PC-3E GFP / TEM4-18 mCherry co-culture, imaging cell counts, at 1 µM; for red/green cell ratio (normalised): actives lie on both sides, counts scaled to control wells, 1 = unselective.
A short description of test [10]: viability loss with induced miR-34 in A549 – imaging, A549 dox-inducible miR-34, nuclei and caspase counts, primary screen (AID 1347080;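 active = compounds whose cell count with miR-34 switched on is under 0.7 times the count with it off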). The note with it: A549 miR-34 inducible, Hoechst nuclei count, 48 h.
Test [11] has as its target NAD(+) hydrolase SARM1 (Homo sapiens) (UniProt Q6SZW1). Put plainly: blocking NAD cleavage by SARM1 SAM-TIR – cell lysate, NAD-Glo luminescence (AID 1508614;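 active = compound whose remaining NAD level is above about 45 nM, limit read from the data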;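 also: higher remaining NAD means stronger inhibition of SARM1 NADase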). As to conditions: SAM-TIR HEK293T lysate NADase, at 1 µM, stronger effect = higher value.
The nature of test [12]: compounds altering viability of human ES cells (AID 493140; call rule not given here;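 also: cells exposed to compounds for four days before counting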). The note with it: human embryonic stem cell survival screen; stronger effect = higher value.
Test [13] in a line: P. berghei load reduction in hepatocytes – cell-based, HepG2, luciferase luminescence, HepG2 viability, primary screen (AID 624349; in the data active = parasite load remaining mostly below about 12%, no sharp cut-off; inactive = mostly above about 10%;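 also: 100% = mean of DMSO negative control wells on the same plate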). The note with it: P. berghei liver stage in HepG2, luciferase luminescence, concentration not given here; parasite load remaining: stronger effect = lower value; viability: measured here: HepG2 viability without parasites.
Test [14] in a line: MELAS cybrid and Rieske KO viability enhancers – cell-based, MELAS cybrids, Rieske KO mouse fibroblasts, CellTiter-Glo, primary screen (AID 1508586;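 active = mean z-score across replicates of 1.96 or higher in either the MELAS or the Rieske mutant cell line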;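 also: z relative to plate mean and SD of compound and empty wells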). The note with it: low glucose.
The mark [15] stands for this setting: measured here: epithelial PC-3E GFP cell survival.
Setting [16] is: measured here: mesenchymal TEM4-18 mCherry cell survival.
The mark [17] stands for this setting: stronger effect = lower value, cell number ratio, induced over uninduced.
Setting [18] is: measured here: relative caspase fold change +Dox/-Dox.
Setting [19] is: measured here: total cells with miR-34 induction, stronger effect = lower value.
Setting [20] is: measured here: total cells without miR-34 induction.
Where [21] appears, read: MELAS cybrid survival, CellTiter-Glo 48 h, stronger effect = higher value.
Setting [22] is: Rieske KO mouse fibroblast survival, CellTiter-Glo 72 h.

Sequence of NAD(+) hydrolase SARM1 (Homo sapiens) (Q6SZW1 whole entry, looked up): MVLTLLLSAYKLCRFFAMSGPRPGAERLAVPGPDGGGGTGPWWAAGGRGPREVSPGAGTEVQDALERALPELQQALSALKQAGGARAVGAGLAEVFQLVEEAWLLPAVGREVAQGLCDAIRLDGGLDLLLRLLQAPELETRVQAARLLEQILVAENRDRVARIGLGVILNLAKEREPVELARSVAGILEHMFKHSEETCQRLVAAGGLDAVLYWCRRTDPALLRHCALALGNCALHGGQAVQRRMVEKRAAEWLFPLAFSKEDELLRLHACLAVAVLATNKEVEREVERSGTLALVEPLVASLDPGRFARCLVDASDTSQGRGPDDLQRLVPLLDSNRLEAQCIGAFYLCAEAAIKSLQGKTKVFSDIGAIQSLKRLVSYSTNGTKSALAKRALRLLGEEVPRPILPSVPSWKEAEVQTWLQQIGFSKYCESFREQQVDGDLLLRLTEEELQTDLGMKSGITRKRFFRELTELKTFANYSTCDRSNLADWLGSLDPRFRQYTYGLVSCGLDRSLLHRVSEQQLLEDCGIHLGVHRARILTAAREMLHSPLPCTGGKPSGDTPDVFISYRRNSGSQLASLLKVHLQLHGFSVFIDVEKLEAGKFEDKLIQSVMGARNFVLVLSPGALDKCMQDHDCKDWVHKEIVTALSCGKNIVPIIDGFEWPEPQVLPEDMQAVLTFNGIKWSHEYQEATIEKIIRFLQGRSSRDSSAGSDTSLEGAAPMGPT

`CCOc1ccc(NC(=O)CC(C)O)cc1` (centres undefined): the nuclear beta-catenin stimulation in test [1] (at 10 µM) is -2.6% (inactive); in [1] (stimulation, at 2 µM), 0.2%. Further, the insulin secretion stimulation in test [2] was 0.2% (inactive). Further, in test [3], the viability decrease is -0.1% (inactive). The tube area decrease in test [4] is 4.3% (inactive). Besides, the GLP1 secretion stimulation in test [5] is -3.3% (inactive). Also, in test [6], the inhibition of viability is 1.4% (inactive). The viability decrease (inhibition) is -2.6% (active) in [7] and -15.7% (inactive) in test [8]. Moreover, the red/green cell ratio (normalised) in test [9] is 1.16 (inactive). Moreover, the normalised cell number in test [9] (setting [15]) was found to be 0.83; in test [9] (setting [16]), 0.96. The values for the fold change in [10] (setting [17]) and in [10] (setting [18]) were 0.956 (inactive) and 0.822, respectively. Also, the cell count was 9180 in [10] (setting [19]) and 9600 in test [10] (setting [20]). For the same molecule, the remaining NAD in test [11] was 10 nM (inactive).
What is called viability is the share of living cells, or the viability signal relative to a control. `CCCNC(C)(C)COC(=O)c1ccccc1`: in test [12], the survival is 15.2 (inactive). Moreover, the parasite load remaining in [13] was 69.3% (inactive). Also, the viability in [13] amounted to 69.4%. Further, the nuclear beta-catenin stimulation is 0.1% (inactive) in [1] (at 10 µM) and 0.2% in test [1] (stimulation, at 2 µM). For the same molecule, in test [2], the insulin secretion stimulation is 4.2% (inactive). Further, the viability decrease in [3] is 0.2% (inactive). Moreover, in test [4], the tube area decrease was 6.5% (inactive). Further, the GLP1 secretion stimulation in test [5] is 4% (inactive). In test [6], the inhibition of viability was -3.5% (inactive). The viability decrease (inhibition) was 42.3% (inactive) in test [7] and 25.6% (inactive) in [8]. The red/green cell ratio (normalised) in test [9] was 1.13 (inactive). The normalised cell number in test [9] (setting [15]) is 1.15; in test [9] (setting [16]), 1.29. For the same molecule, the values for the fold change in test [10] (setting [17]) and in [10] (setting [18]) were 0.976 (inactive) and 0.64, respectively. Moreover, the cell count in test [10] (setting [19]) was 9410; in test [10] (setting [20]) it was 9640. Also, the figures for the z-score in [14] (setting [21]) and in [14] (setting [22]) were -0.122 (inactive) and -0.0308, respectively. Besides, the remaining NAD in test [11] is 10 nM (inactive).
Regarding `Cc1cccc(C)c1NC(=O)c1ccccc1C(=O)O`, the nuclear beta-catenin stimulation in [1] (at 10 µM) was 0.1% (inactive); in [1] (stimulation, at 2 µM), 0.7%. Besides, the insulin secretion stimulation in [2] was -0.4% (inactive). Also, the viability decrease in [3] is -4.6% (inactive). The tube area decrease in test [4] is -28.9% (inactive). The GLP1 secretion stimulation in [5] is 1.9% (inactive). Moreover, in test [6], the inhibition of viability was 3.1% (inactive). For the same molecule, the viability decrease (inhibition) is 49.6% (inactive) in [7] and 17.1% (inactive) in [8]. For the same molecule, the red/green cell ratio (normalised) in [9] was 0.84 (inactive). Also, the results for the normalised cell number in [9] (setting [15]) and in test [9] (setting [16]) were 0.94 and 0.79, respectively. For the same molecule, the figures for the fold change in test [10] (setting [17]) and in test [10] (setting [18]) were 0.96 (inactive) and 0.664, respectively. Moreover, the cell count in test [10] (setting [19]) was found to be 8770; in [10] (setting [20]) it was 9130. Further, in test [11], the remaining NAD is 10 nM (inactive).
Turning to `CCCCCCC[N+](CC)(CC)CCCCc1ccc(Cl)cc1`, the survival in test [12] is 0.5 (inactive). For the same molecule, the parasite load remaining in [13] was 34.3% (inactive) and 96.8% (inactive). The viability in test [13] is 48.5% and 90.6%. Moreover, the nuclear beta-catenin stimulation in test [1] (at 10 µM) is 1.5% (inactive); in test [1] (stimulation, at 2 µM) it was 0.5%. Further, in test [2], the insulin secretion stimulation was 1% (inactive). Further, the viability decrease in test [3] was 95.1% (active). For the same molecule, in test [4], the tube area decrease is 83.4% (active). In addition, the GLP1 secretion stimulation in test [5] was 7.2% (inactive). Moreover, in test [6], the inhibition of viability is 79.1% (active). The values for the viability decrease (inhibition) in test [7] and in [8] were 60.9% (active) and 75.4% (active), respectively. The red/green cell ratio (normalised) in test [9] is 0.92 (inactive). Moreover, the normalised cell number in [9] (setting [15]) is 0.97; in [9] (setting [16]), 0.89. Also, the fold change in test [10] (setting [17]) is 0.718 (inactive); in test [10] (setting [18]) it was 1.54. The figures for the cell count in [10] (setting [19]) and in [10] (setting [20]) were 6720 and 9350, respectively. Further, the z-score in test [14] (setting [21]) was -3 (inactive); in [14] (setting [22]), -0.71.
Regarding `CN1C(=O)CC(C)(c2ccccc2)C1=O` (centres undefined), the nuclear beta-catenin stimulation in test [1] (at 10 µM) is 2.5% (inactive); in test [1] (stimulation, at 2 µM) it was 2%. Moreover, in [2], the insulin secretion stimulation is -0.7% (inactive). In addition, the viability decrease in test [3] is -2.5% (inactive). For the same molecule, the tube area decrease in test [4] is -16.2% (inactive). Besides, the GLP1 secretion stimulation in [5] is 2.6% (inactive). For the same molecule, the inhibition of viability in test [6] was 8.7% (inactive). Also, the viability decrease (inhibition) in test [7] is 19.6% (inactive); in [8], -5.25% (inactive). Also, in [9], the red/green cell ratio (normalised) was 1.03 (inactive). Moreover, the figures for the normalised cell number in [9] (setting [15]) and in [9] (setting [16]) were 0.99 and 1.02, respectively. In addition, the fold change in test [10] (setting [17]) is 0.901 (inactive); in test [10] (setting [18]), 0.963. The cell count in test [10] (setting [19]) was found to be 8480; in test [10] (setting [20]) it was 9410. For the same molecule, in test [11], the remaining NAD was 10 nM (inactive).
